Experimental data as given in PubChem BioAssay (Tox21).
Inconclusive results are not listed. Calls of active or inactive are those of the source. Unless noted, the call rests on the fitted dose curve; in most records, active means well fitted curve in the direction sought with a large enough effect in the repeat runs; inconclusive means weak or mixed curves; inactive means no such curve, though single readings can be large; an effect the other way counts as inactive or inconclusive.

Key:
[1] = qHTS assay for small molecule agonists of the p53 signaling pathway (AID 651631; calls by dose curve; further: nearly all actives have a fitted effect of over 15% in size)
In short: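 HCT-116 cells carrying a beta-lactamase reporter under p53 response elements were dosed with compound for 16 h at 37 °C. LiveBLAzer B/G FRET substrate was then added for 2 h at room temperature, and fluorescence intensity was read to detect pathway agonism.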

[2] = qHTS assay for small molecules that induce genotoxicity in human embryonic kidney cells expressing luciferase-tagged ATAD5 (AID 651632); further: nearly all actives have a fitted effect of over 15% in size
In short: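 Test compounds were delivered by pin tool onto HEK293T reporter cells (2,000/well) expressing ATAD5 fused to luciferase. After 16 hr at 37C, 5% CO2, Amplite was added for 30 min at room temperature and luminescence was measured.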

[3] = qHTS assay for small molecule agonists of the p53 signaling pathway - cell viability (AID 651633; calls by dose curve;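 further: p53RE-bla HCT reporter cells with a stable beta-lactamase p53 reporter; series mostly up to about 83 µM; nearly all actives have a fitted effect of over 30% in size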)
In short: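 p53RE-bla cells, seeded at 4,000 per well and rested 5 h at 37 C/5% CO2, received compounds in DMSO for 16 h at 37 C. CellTiter-Glo was then added, and luminescence was read after 30 min at room temperature to gauge cytotoxicity.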

[4] = qHTS assay for small molecules that induce genotoxicity in human embryonic kidney cells expressing luciferase-tagged ATAD5 - cell viability (AID 651634; calls by dose curve; further: nearly all actives have a fitted effect of over 25% in size)
In short: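 Quantitative high-throughput format. HEK293T cells expressing ATAD5 fused to luciferase were plated at 2,000 cells/well and treated 15.5 hr with compound versus DMSO. Viability was determined by fluorescent live-cell protease substrate, 30 min at 37C.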

[5] = qHTS assay for small molecule disruptors of the mitochondrial membrane potential - cell viability (AID 720634; calls by dose curve;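 further: human HepG2 liver cancer cells; series mostly up to about 83 µM; nearly all actives have a fitted effect of over 20% in size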)
In short: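 Same-well counter-screen: following the MMP dye addition, CellTiter-Glo was added to 1 hr compound-treated HepG2 cells and luminescence read after 30 min at room temperature.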

[6] = qHTS assay for small molecule disruptors of the mitochondrial membrane potential (AID 720635)
In short: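 HepG2 cells (2,000/well) attached overnight at 37C, then took compound for 1 hr at 37C, 5% CO2. Mito-MPS dye was added for 30 min; fluorescence was read at 490/535 nm (monomers) and 540/590 nm (aggregates).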

[7] = qHTS assay to test for compound auto fluorescence at 590 nm (red) in HepG2 cells (AID 720674)
In short: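 Compound auto-fluorescence is scored relative to Rose Bengal sodium, measured at 540/590 nm in live HepG2 cultures after 1 hr compound contact (37 C, 5% CO2).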

[8] = qHTS assay to test for compound auto fluorescence at 535 nm (green) in HepG2 cells (AID 720675)
[9] = qHTS assay to test for compound auto fluorescence at 460 nm (blue) in HEK293 cells (AID 720678)
In short: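 Intrinsic compound fluorescence is recorded in live HEK293 cultures after overnight incubation at 37C, 5% CO2, using excitation 405 nm and emission 460 nm. Values are referenced to triamterene.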

[10] = qHTS assay to test for compound auto fluorescence at 590 nm (red) in HEK293 cells (AID 720679)
In short: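 Red autofluorescence, HEK293 cells: 2,000 cells/well; attach 4-5 hr 37C; add 23 nL cpd or DMSO; incubate o/n 37C 5% CO2; read Ex540/Em590; Rose Bengal sodium reference.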

Measured: Potency

C1OCOCO1
inactive: [1] | [2] | [3] | [4] | [5] | [6] | [7] | [8] | [9] | [10]

O=c1n(CCO)c(=O)n(CCO)c(=O)n1CCO
inactive: [1] | [2] | [3] | [4] | [5] | [6] | [7] | [8] | [9] | [10]

NC(=O)Nc1ccccc1
inactive: [1] | [2] | [3] | [4] | [5] | [6] | [7] | [8] | [9] | [10]

CCN(CC)CCNC(=O)c1cc(S(C)(=O)=O)ccc1OC
inactive: [1] | [2] | [3] | [4] | [5] | [6] | [7] | [8] | [9] | [10]

COCCc1ccc(OCC(O)CNC(C)C)cc1 (configuration not stated)
inactive: [1] | [2] | [3] | [4] | [5] | [6] | [7] | [8] | [9] | [10]

CC(C[N+](C)(C)C)OC(N)=O (configuration not stated)
inactive: [1] | [2] | [3] | [4] | [5] | [6] | [7] | [8] | [9] | [10]

CC(C(=O)O)c1ccc(CC2CCCC2=O)cc1 (configuration not stated)
inactive: [1] | [2] | [3] | [4] | [5] | [6] | [7] | [8] | [9] | [10]

N[C@H](C(=O)O)c1ccc(O)cc1
inactive: [1] | [2] | [3] | [4] | [5] | [6] | [7] | [8] | [9] | [10]

O=C(O)c1ccccc1OP(=O)(O)O
inactive: [1] | [2] | [3] | [4] | [5] | [6] | [7] | [8] | [9] | [10]

CC(C)(O)C#CC(C)(C)O
inactive: [1] | [2] | [3] | [4] | [5] | [6] | [7] | [8] | [9] | [10]

CC(C)c1cc2c(cc1S(=O)(=O)O)[C@@]1(C)CCC[C@@](C)(C(=O)O)[C@@H]1CC2
inactive: [1] | [2] | [3] | [4] | [5] | [6] | [7] | [9] | [10]

Nc1cc(=O)[nH]c(N)n1
inactive: [1] | [2] | [3] | [4] | [5] | [6] | [7] | [8] | [9] | [10]

Cn1cc(S(C)=O)c(=O)c2ccc(F)cc21 (configuration not stated)
inactive: [1] | [2] | [3] | [4] | [5] | [6] | [7] | [8] | [9] | [10]

O=C(O)CNC(=O)c1ccc([N+](=O)[O-])cc1
inactive: [1] | [2] | [3] | [4] | [5] | [6] | [7] | [9] | [10]

CO[Si](CCCOCC1CO1)(OC)OC (configuration not stated)
inactive: [1] | [2] | [3] | [4] | [5] | [6] | [7] | [8] | [9] | [10]

C=CCS(=O)(=O)O
inactive: [1] | [2] | [3] | [4] | [5] | [6] | [7] | [8] | [9] | [10]

C[C@H]1C[C@@H](O)CC(C)(C)C1
inactive: [1] | [2] | [3] | [4] | [5] | [6] | [7] | [8] | [9] | [10]

N=c1nc(N2CCCCC2)cc(N)n1O
inactive: [1] | [2] | [3] | [4] | [5] | [6] | [7] | [8] | [9] | [10]

O=C1OC(=O)C2CCCCC12 (configuration not stated)
inactive: [1] | [2] | [3] | [4] | [5] | [6] | [7] | [8] | [9] | [10]

C[C@](N)(Cc1ccc(O)cc1)C(=O)O
inactive: [1] | [2] | [3] | [4] | [5] | [6] | [7] | [8] | [9] | [10]

CN1CC(=O)NC1=N
inactive: [1] | [2] | [3] | [4] | [5] | [6] | [7] | [8] | [9] | [10]

CCCCCCCCS(=O)(=O)Cl
inactive: [1] | [2] | [3] | [4] | [5] | [6] | [7] | [8] | [9] | [10]

COC(=O)c1cc(C(=O)OC)cc(S(=O)(=O)O)c1
inactive: [1] | [2] | [3] | [4] | [5] | [6] | [7] | [8] | [9] | [10]

O=C(O)CCCl
inactive: [1] | [2] | [3] | [4] | [5] | [6] | [7] | [8] | [9] | [10]

NS(=O)(=O)c1ccccc1Cl
inactive: [1] | [2] | [3] | [4] | [5] | [6] | [7] | [9] | [10]
